# A selection: hits, their analogues and other compounds. The true share with any hit is near 9.7%.
# M1 antagonist = antagonists of rat M1 muscarinic receptor; 3.4% of 64,000 active; CHO-M1 cells, Fluo-4 calcium, ACh EC80 antagonist mode; stronger effect = lower value; B-score at 10 µM; Muscarinic acetylcholine receptor M1 (Rattus norvegicus), P08482;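 active = calcium fluorescence response, raw or row-and-column corrected B-score, differing from the plate sample mean either way at a set confidence level, mostly lower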
# Target sequence (P08482 whole entry, looked up): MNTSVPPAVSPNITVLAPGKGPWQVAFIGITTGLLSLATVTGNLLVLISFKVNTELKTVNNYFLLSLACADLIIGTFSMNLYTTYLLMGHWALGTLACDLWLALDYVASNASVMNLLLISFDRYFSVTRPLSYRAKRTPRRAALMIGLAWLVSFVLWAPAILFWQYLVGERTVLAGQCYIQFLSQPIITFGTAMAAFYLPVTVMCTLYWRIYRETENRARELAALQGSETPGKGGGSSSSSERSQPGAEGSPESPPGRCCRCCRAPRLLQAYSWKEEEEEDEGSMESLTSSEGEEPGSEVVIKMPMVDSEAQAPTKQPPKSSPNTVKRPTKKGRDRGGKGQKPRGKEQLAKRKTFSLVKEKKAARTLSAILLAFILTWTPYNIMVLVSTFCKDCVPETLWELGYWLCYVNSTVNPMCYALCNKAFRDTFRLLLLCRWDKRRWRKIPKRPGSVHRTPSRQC
# BAP1 inh = inhibitors of BAP1 deubiquitinase, primary screen, biochemical, Ub-AMC fluorescence, kinetic. Ubiquitin carboxyl-terminal hydrolase BAP1 (Homo sapiens), Q92560. recombinant BAP1, Ub-AMC hydrolysis fluorescence kinetic; stronger effect = lower value. calls only at 20 µM. 0.48% of 72,000 active;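 active = activity remaining at or below 50% of control, provided the compound also passes the data quality filters; inactive = the rest, including low values that fail the filters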;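 note: 100% = DMSO wells rate and 0% = substrate alone blank rate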
# M1 agonist = M1 muscarinic receptor agonists, primary screen, CHO-M1 cells, Fluo-4 calcium, agonist mode. Fluo-4 calcium fluorescence; stronger effect = higher value. B-score at 10 µM. 3% of 64,000 active. AID 626, 2007;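 active = fluorescence rise, raw or as B-score row- and column-corrected plate score, outside the 99.7% band of its plate's samples, either direction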
# WNV NS2B-NS3 inh = inhibitors of WNV NS2B-NS3 protease, primary screen, biochemical, fluorogenic substrate | fluorogenic substrate Ex360/Em465; stronger effect = lower value | Genome polyprotein (West Nile virus), P06935 | 0.18% of 65,000 active | z-score (no concentration beside the values); in the data active = z-score below about -3
# Autofluor 339 = intrinsic fluorescence of library compounds, ex339/em460 – biochemical, MLSMR library, data from DPM-DC assay, artefact control, profiling panel; 5.5% of 65,000 active; fluorescence fold increase at 10 µM; compound autofluorescence, ex339/em460 nm, NADH buffer; stronger effect = higher value; 1 = no-compound wells, NADH background; AID 709, 2007;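 active = at 10 µM, mean starting fluorescence two-fold or more over control wells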;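 note: signal is the first read of a kinetic run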
# A340 absorber = compound light absorbance at 340 nm, profiling panel, artefact control, biochemical, MLSMR library, data from PS, PMK, MK assays. compound absorbance at 340 nm, fold over control. 65,000 tested, under 10 active. fold change at 10 µM;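 active = at 10 µM dose, initial 340 nm absorbance at least 2 fold that of control wells; inactive = change under 2 fold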;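 note: initial absorbance extrapolated from kinetic A340 decline of NADH oxidation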
# * = called active by the depositor; i = inactive; . = not tested or not shown.
SMILES,M1 antagonist,BAP1 inh,M1 agonist,WNV NS2B-NS3 inh,Autofluor 339,A340 absorber
CCOC(=O)c1c(C)nc2c3ccccc3ccn12,-0.31,i,0,-0.43,1.1,1.1
Nc1nnc(-c2ccncc2)s1,-0.34,.,-0.12,0.36,3.9*,1
N#Cc1c(N=Cc2cccc3ccccc23)sc2c1CCCC2,.,i,.,.,.,.
CC(=O)Nc1ccc(N2CCN(Cc3ccccc3F)CC2)cc1,-0.15,i,-0.0094,-0.42,1.1,1
O=C(c1cnn2c(C(F)F)cc(-c3ccccc3)nc12)N1CCOCC1,0.61,i,1,-1.1,3.7*,1.1
COc1ccccc1-c1cc(C(F)(F)F)nc(S(=O)(=O)CCCC(=O)N2CCCCC2C)n1 (stereo not given),-0.35,.,1.3,-0.41,3.4*,1
Cc1nnsc1-c1nc2ccccc2[nH]1,-0.052,.,-0.34,0.86,4.9*,1.1
CC(Nc1nc(N2CCN(S(C)(=O)=O)CC2)nc2ccccc12)c1ccccc1 (stereo not given),-0.15,.,-0.0026,0.43,2.1*,1.1
COc1ccc(OC)c(C2C(C(N)=O)=C(C)Nc3nc(-c4cccc(Cl)c4)nn32)c1 (stereo not given),-0.15,i,-0.22,-4.8*,1.1,0.97
COCCn1c(C)cc(C(=O)CSc2ncn[nH]2)c1C,-0.52,i,0,-0.53,1.1,1.1
COc1cccc2sc(=NC(=O)c3ccc(S(=O)(=O)N4CCCc5ccccc54)cc3)n(C)c12,.,i,.,.,.,.
CCCOC(=O)C1=C(C)NC2=C(C(=O)CCC2)C1c1cccc2ccccc12 (stereo not given),.,i,.,.,.,.
N#Cc1cc2c(=O)n3ccccc3nc2n(CCCN2CCOCC2)c1=O,.,.,.,1.7,3.9*,1
N#Cc1nc(-c2ccco2)oc1NCCCn1ccnc1,0.012,.,0.85,-0.5,4*,1.1
CC12CCC(C(=O)N3CCCC3)(CC1=O)C2(C)C (stereo not given),.,i,.,.,.,.
CCOCC(=O)Nc1cc(C(=O)OC)ccc1C(=O)OC,-0.21,i,-1,-0.94,1.9,1
COC(=O)c1oc2ccc(OC)cc2c1N,0.37,.,-0.015,-0.87,2.6*,1
COc1ccc(CCN(Cc2cc3cc(C)ccc3[nH]c2=O)C(=O)N2CCCC2)cc1OC,0.5,i,1,-0.71,1.2,1
COc1ccc(-c2nc(C#N)c(N3CC(C)OC(C)C3)o2)cc1OC (stereo not given),0,.,-0.29,0.93,2.1*,1.1
CCn1cc(S(=O)(=O)CC(=O)NC2CCCCC2)c2ccccc21,3.2*,.,1.1,-0.32,1.1,1
CNC(=O)c1cc2c(=O)n3cccc(C)c3nc2n(C(C)C)c1=N,0.042,i,0.63,7.8,3.8*,1.1
COc1ccc(CCn2c(=N)c(C(=O)NCc3ccco3)cc3c(=O)n4ccccc4nc32)cc1OC,-0.99,i,1,0.0083,1.1,1
O=C(Nc1nc(-c2ccc3c(c2)OCO3)cs1)c1cc(=O)c2ccccc2o1,.,i,.,.,.,.
N#Cc1nc(COc2ccccc2)oc1NCCCn1ccnc1,0.34*,i,-0.16,-3,1.1,0.99
CCOC(=O)Cn1nc(-c2ccccc2)ccc1=O,0.073,i,0.0054,0.08,1.1,1
SMILES,M1 antagonist,BAP1 inh,M1 agonist,WNV NS2B-NS3 inh,Autofluor 339,A340 absorber
CC1=CC2=NC(=O)CC(C)(C(=O)N(CC(=O)NC(C)(C)C)C3CCCC3)N2C=C1 (stereo not given),0,i,0.75,-1.1,3.8*,1.1
COCCOC(=O)c1ccc(NC(=O)c2cccc(Br)c2)cc1,.,i,.,.,.,.
c1ccc(Nc2nc(-c3cccnc3)cs2)nc1,0.66,i,-2.7*,1.8,1.1,1
Cc1ccc(NC(=O)C(C(C)C)N2C(=O)c3ccccc3C2=O)c(C)c1 (stereo not given),.,i,.,.,.,.
COc1ccccc1N1CCN(CC(O)COc2ccc(C(C)C)c(C)c2)CC1 (stereo not given),.,i,.,.,.,.
CCCOc1cccc(C(=O)Nc2cccc(-c3nc4ccc(C)cc4o3)c2)c1,.,i,.,.,.,.
